The source made the active and inactive calls. Rule for the calls: active = hit-call score of the fitted dose curve at least 0.9, where 1 is the maximum; inactive = score below 0.9.

The assay can be described thus: ATG_TCF_b_cat_CIS: Attagene CIS-FACTORIAL HepG2 Assay for human T-Cell-Factor with beta-catenin (TCF/b-cat) (AID 2282965). Conditions: HepG2 TCF/beta-catenin cis-reporter transcription, actives raise or lower the signal. On the procedure: ATG_CIS is a cell-based, multiplexed-readout assay that uses HepG2, a human liver cell line, with measurements taken at 24 hours after chemical dosing in a 24-well plate.ATG_TCF_b_cat_CIS is one of 52 assay component(s) measured or calculated from the ATG_CIS assay. It is designed to make measurements of mRNA induction, a form of inducible reporter, as detected with fluorescence intensity signals by Reverse transcription polymerase chain reaction (RT-PCR) and Capillary electrophoresis technology.Data from the assay component ATG_TCF_b_cat_CIS was analyzed into 1 assay endpoint. This assay endpoint, ATG_TCF_b_cat_CIS, was analyzed with bidirectional fitting relative to DMSO as the negative control and baseline of activity. Using a type of inducible reporter, measures of mRNA for gain or loss-of-signal activity can be used to understand the reporter gene at the transcription factor-level as they relate to the gene TCF7 and TCF7L2 and LEF1 and TCF7L1. Furthermore, this assay endpoint can be referred to as a primary readout, because this assay has produced multiple assay endpoints where this one serves a reporter gene function. To generalize the intended target to other relatable targets, this assay endpoint is annotated to the dna binding intended target family, where the subfamily is HMG box protein.
Human liver HepG2 cells are transiently transfected with multiple reporter transcription units (MRTUs) in 6-well plates using FuGene 6 reagent (Roche; 3 ml FuGene/1 mg DNA). The MRTU constructs are regulated by a cis-regulating element (promoter). […] A major difference between the CIS and TRANS system is that in CIS activities of endogenous TFs are measured, whereas the TRANS assay evaluates changes in activities of exogenous, chimeric NR-Gal4 proteins. […] At the end of 24 hour incubation, total RNA was isolated using TriZol reagent (Invitrogen). The isolated RNA is then reverse-transcribed using oligo(dT) primer and Mo-MLV reverse transcriptase (Invitrogen) with DNAse I (Ambion) treatment for 30 min. The one-tenth of the produced cDNA was amplified by PCR using Taq DNA polymerase (Invitrogen) and two reporter sequence-specific primers. The PCR products were fluorescently labeled by primer extension with 6-arboxyfluorescein (6-FAM) 5'-labeled reporter sequence-specific primer (2 min at 95 C, 20 s at 68 C and 10 min at 72 C) and these products were digested with 5U of HpaI (New England Biolabs) for 2h at 37 C. The fragments were purified using Qiaquick PCR columns (Qiagen), analyzed on an ABI 3130xL genetic analyzer (Applied Biosystems) with peak positions identified by using a set of X-rhodamine (ROX)-labeled MapMarker1000 molecular weight standards (BioVentures). The raw capillary electrophoresis data was processed using Attagraph software (Attagene).
`COC(C)(C)CCO`: the call was inactive.

Take `Cc1c(Cl)cccc1[N+](=O)[O-]`: the call was inactive.

`CCN(CC)C(=O)N(CC)CC`: the outcome was inactive.

In the case of `CCCCOCC`, the call was inactive.

Consider `CC(C)NCC(O)COc1ccc(CC(N)=O)cc1` (stereo not given), for which the compound was classed as inactive.

Regarding `CCc1cc(C(C)(C)C)c(O)c(C(C)(C)C)c1`, the outcome was inactive.

As to `CC(C)Nc1nc(N)nc(Cl)n1`, the outcome was inactive.

As to `COS(=O)(=O)O`, the compound was called inactive.

Take `CC(C)=CCCC(C)CCOC=O` (stereo not given): the call was inactive.

Turning to `C=C(C)C(=O)OCCOC1CC2CC1C1C=CCC21` (stereo not given), the compound was classed as inactive.

Take `OCCCCC(O)CO` (stereo not given): the outcome was inactive.

With `C=Cc1ccc(C)cc1`, the call was inactive.

As for `COC(=O)c1ccc(C)cc1C1=NC(C)(C(C)C)C(=O)N1` (stereo not given) (tested in a mixture with another compound), the result was inactive.

What is called AC50 is the concentration at which the activity in the assay is half-maximal. With `C=C(C#N)C(=O)OCC`, the AC50 is 100 µM (active).

Consider `CCCC1O[C@@H]2C[C@H]3[C@@H]4CCC5=CC(=O)C=C[C@]5(C)[C@H]4[C@@H](O)C[C@]3(C)[C@]2(C(=O)CO)O1` (stereo not given in full), for which the concentration at half-maximal activity (AC50) was 100 µM (active).

In the case of `O=C(c1ccccc1)C(O)c1ccccc1` (stereo not given), the result was inactive.

For the compound `CC(C)CCCCCCc1ccc(OCCOCCO)cc1`, the compound was called inactive.

As for `OCc1cccc(Oc2ccccc2)c1`, the compound was classed as inactive.

As to `CC(C)CCCCCCCCCCCCCCC(=O)O`, the result was inactive.

Consider `Nc1ccccc1[N+](=O)[O-]`, for which the compound was classed as inactive.

As to `Clc1ccc(C(c2ccccc2Cl)C(Cl)Cl)cc1` (stereo not given), the AC50 was 59.9 µM (active).

Regarding `CCCOCCO`, the compound was called inactive.

Turning to `C=C(C)C(=O)OCCOCCOCCOCCOC(=O)C(=C)C`, the result was inactive.

With `C=CCOC(=O)CCCCCC`, the compound was classed as inactive.

`CC(=O)C1(C)CC2=C(CCCC2(C)C)CC1C` (stereo not given): the AC50 was 73.3 µM (active).

For the compound `C=C(C)C(=O)OCC(CC)(COC(=O)C(=C)C)COC(=O)C(=C)C`, the call was inactive.

`O=C(O)c1ccc(O)cc1`: the compound was classed as inactive.

With `COc1cc(Cl)c(OC)cc1N`, the outcome was inactive.

Consider `CC(C)(N=C=O)c1cccc(C(C)(C)N=C=O)c1`, for which the compound was called inactive.

`[O-]n1ccccc1=S.[O-]n1ccccc1=S.[Zn+2]`: the compound was classed as inactive.

Turning to `Cc1[nH]c(=O)c(C#N)cc1-c1ccncc1`, the compound was classed as inactive.

For the compound `CCCCOC(=O)CCCCCCCC(=O)OCCCC`, the half-maximal activity concentration (AC50) was 128 µM (active).

Turning to `Cc1ccc(OC(=O)c2ccccc2O)cc1`, the outcome was inactive.

Consider `COC(=O)c1ccc(OC)cc1`, for which the call was inactive.

On to `Nc1ccc(NCCO)c([N+](=O)[O-])c1`, for which the result was inactive.

As to `CCc1ccc(O)c(OC)c1`, the compound was called inactive.

For `C[Si](C)(C)O[Si](C)(C)C`, the result was inactive.

`C[C@H]1C[C@@H](O)CC(C)(C)C1`: the call was inactive.

As to `O=C(CC(=O)c1ccccc1)c1ccccc1`, the result was inactive.

Take `CCCCCCCCCC(=O)OC`: the compound was called inactive.

(Values after PubChem BioAssay (EPA / NIEHS).)
